Experimental data reported in PubChem BioAssay AID504708 (Sanford-Burnham Center for Chemical Genomics, 2011).
The other results are listed elsewhere or left out. Values without a mark were called inactive. Active and inactive are the calls of the source.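 The calls were made as follows: active = inhibition at or below a set negative limit, negative inhibition meaning the enzyme was activated; inactive = the rest.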

Molecular target: Hexokinase HKDC1 (Homo sapiens) (UniProt Q2TB90)
Assay: compounds raising human HKDC1 activity – biochemical, single concentration, confirmation (AID 504708)
Settings: recombinant HKDC1, G6PDH/diaphorase resazurin fluorescence; at 20 µM; stronger effect = lower value

Sequence of Hexokinase HKDC1 (Homo sapiens) (Q2TB90 whole entry, looked up): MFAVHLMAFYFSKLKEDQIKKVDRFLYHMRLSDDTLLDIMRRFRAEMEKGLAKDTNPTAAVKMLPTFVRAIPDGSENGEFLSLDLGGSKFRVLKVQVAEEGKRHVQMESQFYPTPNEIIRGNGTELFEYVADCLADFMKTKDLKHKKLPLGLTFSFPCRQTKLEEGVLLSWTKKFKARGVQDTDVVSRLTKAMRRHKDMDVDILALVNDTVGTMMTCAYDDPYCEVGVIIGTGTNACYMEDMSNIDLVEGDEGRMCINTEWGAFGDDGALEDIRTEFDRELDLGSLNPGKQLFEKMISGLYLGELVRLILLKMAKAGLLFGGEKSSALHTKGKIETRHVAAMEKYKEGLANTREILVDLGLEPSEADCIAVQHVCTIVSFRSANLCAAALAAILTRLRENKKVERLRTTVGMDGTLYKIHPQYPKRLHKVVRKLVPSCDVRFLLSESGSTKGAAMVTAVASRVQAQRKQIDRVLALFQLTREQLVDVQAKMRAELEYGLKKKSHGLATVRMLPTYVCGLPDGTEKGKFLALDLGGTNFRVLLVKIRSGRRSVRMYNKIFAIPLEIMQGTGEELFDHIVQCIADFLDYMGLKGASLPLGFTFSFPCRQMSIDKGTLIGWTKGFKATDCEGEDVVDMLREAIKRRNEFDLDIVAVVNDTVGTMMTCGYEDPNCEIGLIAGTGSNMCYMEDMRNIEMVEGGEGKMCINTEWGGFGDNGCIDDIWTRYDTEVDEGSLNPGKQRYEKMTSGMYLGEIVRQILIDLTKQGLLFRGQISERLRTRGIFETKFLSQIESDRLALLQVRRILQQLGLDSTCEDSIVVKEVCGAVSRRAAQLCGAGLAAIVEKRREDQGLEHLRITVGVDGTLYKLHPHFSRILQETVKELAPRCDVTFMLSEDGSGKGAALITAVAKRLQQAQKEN

Row | Compound | inhibition
1 | O=C1NC(=O)N(c2ccc(F)cc2)C(=O)/C1=C/c1ccc2c(c1)CCCN2Cc1ccccc1 | 1.36%
2 | CC(=O)OC1C2(CC3N4C(=O)C5(CO)SSC4(CC31O)C(=O)N5C)OC(C)C(C)(C)C2=O (configuration not stated) | -77% (active)
